“And” between values parts separate entries of the source, which are not always exact repeats. Identical values can stand only once. Inconclusive results are not listed. The source made the active and inactive calls. Unless noted, the call rests on the fitted dose curve; in most records, active means well fitted curve in the direction sought with a large enough effect; inconclusive means small, poorly fitted or top-dose-only effect, or another doubt; inactive means no such curve, though single readings can be large; an effect the other way counts as inactive or inconclusive.
Legend:
[1] = Stat Signaling Pathway (AID 446; active means well fitted curve in either direction with a large enough effect, not every such curve was filed as active;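 further: ME-180 cervical cancer cells given 40 pM IL-6 alongside compound; SIE-controlled beta-lactamase reporter measured as 460/530 nm FRET emission ratio; on the % scale 0 is the no-effect control and ±100 the full control effect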)
In short: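 Screening format detects activators and inhibitors alike: ME-180 SIE-bla cells stimulated at 40 pM IL-6 for 5 hrs with compound, then dual-emission beta-lactamase read at 405 nm excitation.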

[2] = target: Glucocorticoid receptor (Homo sapiens) (UniProt P04150); assay: GR-GFP Redistribution (AID 450;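 active means compounds whose dose series gives a full or clear partial fitted curve of increased nuclear translocation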; further: potency means the concentration at half of the fitted maximal effect); conditions: U2OS GR-GFP nuclear translocation, laser cytometry, 2 h
Chain of Glucocorticoid receptor (Homo sapiens) (P04150 whole entry, looked up, the tested form may be a part): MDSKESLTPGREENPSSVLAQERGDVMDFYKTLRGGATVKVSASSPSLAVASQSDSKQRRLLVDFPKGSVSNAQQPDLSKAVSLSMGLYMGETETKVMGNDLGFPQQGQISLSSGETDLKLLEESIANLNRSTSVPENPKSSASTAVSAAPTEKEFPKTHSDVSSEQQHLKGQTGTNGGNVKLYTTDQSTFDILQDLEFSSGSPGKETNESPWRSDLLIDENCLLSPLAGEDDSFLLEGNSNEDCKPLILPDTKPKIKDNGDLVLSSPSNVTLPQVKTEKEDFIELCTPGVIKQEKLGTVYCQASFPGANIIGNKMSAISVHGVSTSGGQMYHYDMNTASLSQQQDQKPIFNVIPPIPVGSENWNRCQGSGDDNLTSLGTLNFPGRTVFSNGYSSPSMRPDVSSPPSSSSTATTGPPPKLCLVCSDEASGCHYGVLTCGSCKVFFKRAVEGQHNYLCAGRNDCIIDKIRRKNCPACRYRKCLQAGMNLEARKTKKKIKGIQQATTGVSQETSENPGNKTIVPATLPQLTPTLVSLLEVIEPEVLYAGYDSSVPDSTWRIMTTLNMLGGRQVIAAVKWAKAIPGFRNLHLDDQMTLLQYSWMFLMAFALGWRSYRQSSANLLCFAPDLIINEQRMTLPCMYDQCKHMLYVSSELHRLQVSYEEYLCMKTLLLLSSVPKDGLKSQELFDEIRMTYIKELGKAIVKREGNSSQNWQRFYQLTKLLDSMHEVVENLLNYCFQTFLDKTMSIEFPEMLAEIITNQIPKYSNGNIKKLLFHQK

[3] = target: Glucocorticoid receptor (Homo sapiens) (UniProt P04150); assay: GR-EFC Redistribution (AID 451; calls by dose curve; further: potency means the concentration at half of the fitted maximal effect); conditions: CHO-K1 GR-EFC translocation, beta-gal luminescence, 2 h
In short: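 CHO-K1 cells stably expressing nuclear-localized β-gal enzyme acceptor and GR fused C-terminally to the enzyme donor fragment; ligand-driven nuclear translocation restores β-gal by complementation. Compounds titrated up to 46 uM final, 2 h at 37 °C; luminescence read.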

[4] = target: Mitogen-activated protein kinase 10 (Mus musculus) (UniProt Q61831); assay: JNK3 AlphaScreen Assay (AID 530; active means well fitted curve in either direction with a large enough effect, not every such curve was filed as active;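 further: kinase came from lysate of stimulated human HepG2 cells; signal reports phosphorylation of biotinylated GST-cJun 1-79 at Ser73 with 10 µM ATP; on the % scale 0 is the no-effect control and ±100 the full control effect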)
In short: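 JNK3 came from HepG2 lysates pre-activated with IL-1beta and TNF-alpha and phosphorylated biotinylated GST-cJun (1-79) at 10 uM ATP, pH 7.6, room temperature. Compounds were titrated. AlphaScreen signal used anti-phospho-cJun (Ser73) antibody.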

[5] = target: 3',5'-cyclic-AMP phosphodiesterase 4B (Homo sapiens) (UniProt Q07343); assay: qHTS Assay for Inhibitors of PDE-IV (AID 607; active means well fitted activation curve with a large enough effect in the main read-out, with a control signal flat, not every such curve was filed as active; further: % of control where 0% means no effect)
Chain of 3',5'-cyclic-AMP phosphodiesterase 4B (Homo sapiens) (Q07343 whole entry, looked up): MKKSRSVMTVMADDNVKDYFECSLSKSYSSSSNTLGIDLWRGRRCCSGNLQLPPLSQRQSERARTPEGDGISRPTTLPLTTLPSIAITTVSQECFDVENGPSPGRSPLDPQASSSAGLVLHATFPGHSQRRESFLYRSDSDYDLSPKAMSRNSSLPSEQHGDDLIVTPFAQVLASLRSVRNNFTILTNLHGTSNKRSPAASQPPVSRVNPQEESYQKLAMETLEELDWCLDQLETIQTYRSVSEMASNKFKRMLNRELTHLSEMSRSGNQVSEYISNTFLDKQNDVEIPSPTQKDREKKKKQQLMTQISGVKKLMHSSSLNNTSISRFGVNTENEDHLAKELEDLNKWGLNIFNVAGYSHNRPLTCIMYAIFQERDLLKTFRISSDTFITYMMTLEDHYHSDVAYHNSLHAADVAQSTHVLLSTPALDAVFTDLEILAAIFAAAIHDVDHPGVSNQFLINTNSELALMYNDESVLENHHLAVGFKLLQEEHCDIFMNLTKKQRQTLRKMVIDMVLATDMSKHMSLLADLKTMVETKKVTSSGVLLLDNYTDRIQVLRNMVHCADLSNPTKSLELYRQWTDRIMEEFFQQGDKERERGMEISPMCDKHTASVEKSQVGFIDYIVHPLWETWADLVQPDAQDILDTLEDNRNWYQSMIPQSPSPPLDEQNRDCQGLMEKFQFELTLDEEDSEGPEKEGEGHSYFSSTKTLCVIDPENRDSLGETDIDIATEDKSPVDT
In short: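 The readout is membrane depolarisation from a cAMP-sensing CNG channel, detected with a potential dye at ex 535/em 590. Cells were HEK293-derived (endogenous PDE-IV) at 1000 cells/well, titrated up to 22.9 uM final.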

[6] = Cell Viability - N2a (AID 540); conditions: N2a mouse neuroblastoma cell viability; activity change, negative = cytotoxicity: at 92.2 µM (top of the series); further: nearly all actives have a fitted effect of over 45% in size; further: potency means the concentration at half of the fitted maximal effect;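 on activity change, negative = cytotoxicity: plate controls were DMSO alone for no effect and tamoxifen control for full effect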
In short: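 First, 1500 N2a cells per well incubate 5 hr at 37 °C; next, compounds are added and incubated 40 hr at 37 °C; finally CellTiter-Glo is added and luminescence read after 20 min, with AC50 derived by Hill modeling.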

[7] = Cell Viability - HUV-EC-C (AID 542); further: nearly all actives have a fitted effect of over 35% in size; further: potency means the concentration at half of the fitted maximal effect; on activity change, negative = cytotoxicity: on the % scale 0 is the no-effect control and ±100 the full control effect
In short: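 Decrease in cellular ATP, quantified by luciferase luminescence, reflects toxicity in normal human vascular endothelial HUV-EC-C cells given compound for 40 hr in complete culture medium. Values are AC50s from concentration-response curves.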

[8] = Cell Viability - H-4-II-E (AID 543); further: nearly all actives have a fitted effect of over 35% in size; further: potency means the concentration at half of the fitted maximal effect
In short: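 Here, cytotoxicity is measured in the rat hepatoma line H-4-II-E as loss of intracellular ATP after 40 hr compound treatment, detected by luciferase luminescence.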

[9] = Cell Viability - Renal Proximal Tubule (AID 545); conditions: renal proximal tubule cells viability, primary cells of rat origin; activity change, negative = cytotoxicity: at 91.7 µM (top of the series); further: nearly all actives have a fitted effect of over 40% in size; further: potency means the concentration at half of the fitted maximal effect;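 on activity change, negative = cytotoxicity: 0% = DMSO only and -100% = 100 µM tamoxifen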
In short: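 Rat renal proximal tubule primary cells, 1000/well, exposed to compounds for 40 hr at 37 °C in complete medium; cellular ATP read by CellTiter-Glo luminescence. AC50 from concentration-response fitted with standard Hill equation.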

[10] = Cell Viability - Mesenchymal (AID 546); conditions: mesenchymal cells viability, qHTS; activity change, negative = cytotoxicity: at 91.7 µM (top of the series);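 further: cells exposed to compound for 40 hours before reading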; further: potency means the concentration at half of the fitted maximal effect;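 on activity change, negative = cytotoxicity: 0% = DMSO only and -100% = 100 µM tamoxifen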
In short: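 Normal human renal glomerulus-derived kidney mesenchymal cells, 1000 per well in complete medium, were treated with compounds for 40 hr at 37 °C. Viability was read as intracellular ATP by CellTiter-Glo luminescence; AC50 values came from Hill-equation fits of qHTS concentration-response data.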

[11] = Cellular Toxicity (caspase-3) HepG2 (AID 654);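 further: cells exposed to compound for 16 hours before reading; 0% = DMSO alone and 100% = caspase signal from 100 µM tamoxifen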
In short: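 qHTS, HepG2, 1500 cells/well, complete medium; cpd 16 h 37 °C; Caspase-Glo 3/7, 20 min RT; lum. Norm: DMSO vs 100 uM tamoxifen; AC50 Hill fit.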

[12] = Cellular Toxicity (caspase-3) Jurkat (AID 655);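 further: cells exposed to compound for 16 h at 37 °C before reading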; further: potency means the concentration at half of the fitted maximal effect
In short: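 Jurkat cells (5000/well) in complete medium exposed 16 h at 37 C; caspase-3/7 activity read by Caspase-Glo luminescence after 20 min at room temperature. Normalized to DMSO and 100 uM tamoxifen; AC50 from Hill fits.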

[13] = Cellular Toxicity (caspase-3) HUV-EC-C (AID 656);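 further: 0% = DMSO basal and 100% = 100 µM tamoxifen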
In short: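 HUV-EC-C cells (1000/well) in complete medium, compound-treated 16 h at 37 °C; caspase-3/7 activity read by Caspase-Glo 3/7 luminescence. Normalized to DMSO (basal) and 100 uM tamoxifen (100%); AC50 from Hill-equation concentration-response fits.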

[14] = Cellular Toxicity (caspase-3) SHSY5Y (AID 657); further: potency means the concentration at half of the fitted maximal effect
In short: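 SH-SY5Y human neuroblastoma cells, 1500/well, exposed to compound for 16 hours at 37 °C in complete medium. Caspase-3/7 activity read by Caspase-Glo luminescence after 1 hr at room temperature, normalized to DMSO and 10 uM staurosporine; AC50 from Hill fit.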

[15] = Cellular Toxicity (caspase-3) BJ (AID 658);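 further: 0% = DMSO basal and 100% = 10 µM staurosporine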
In short: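 Luminescent aminoluciferin-substrate cleavage reports caspase 3/7 activity in normal human BJ fibroblasts after 16 hr compound exposure at 37 °C. Normalized to DMSO (basal) and 10 uM staurosporine (100%); AC50 from Hill fit of concentration-response.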

[16] = Cellular Toxicity (caspase-3) MRC-5 (AID 659);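 further: 0% = DMSO basal and 100% = 10 µM staurosporine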
In short: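 Luminescence from caspase-cleaved aminoluciferin substrate (Caspase-Glo 3/7, 1 hr RT) reports caspase 3/7 activity in MRC-5 lung fibroblasts after 16 hr compound exposure. Normalized to DMSO basal and 10 uM staurosporine as 100%; AC50 from Hill fits.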

[17] = Cellular Toxicity (caspase-3) Mesangial (AID 660);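 further: cells exposed to compound for 16 h before the caspase read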
In short: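 Concentration-response qHTS: compound-induced rise in caspase 3/7 luminescence in human mesangial cells after 16 h, normalized to DMSO and 100 uM tamoxifen controls.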

[18] = Cellular Toxicity (caspase-3) SK-N-SH (AID 661);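 further: 0% = DMSO basal and 100% = 10 µM staurosporine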
In short: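 Caspase 3/7 activation is measured as a luminescence increase from aminoluciferin released by substrate cleavage in SK-N-SH cells after 16 hr compound treatment; values are AC50 from concentration-response curves.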

[19] = Cell Viability - NIH 3T3 (AID 541); conditions: NIH 3T3 cell viability, qHTS; activity change, negative = cytotoxicity: at 92.2 µM (top of the series); further: nearly all actives have a fitted effect of over 25% in size; further: potency means the concentration at half of the fitted maximal effect;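 on activity change, negative = cytotoxicity: plate controls were DMSO alone for no effect and tamoxifen positive control for full effect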
In short: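 AC50 values reflect concentration-dependent loss of intracellular ATP in NIH 3T3 cells after 40 hr treatment in complete culture medium, quantified by luciferase-based luminescence.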

[20] = Cell Viability - SH-SY5Y (AID 544); conditions: SH-SY5Y neuroblastoma cell viability; viability change, negative = cytotoxic: at 92.2 µM (top of the series); further: nearly all actives have a fitted effect of over 55% in size; further: potency means the concentration at half of the fitted maximal effect;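 on viability change, negative = cytotoxic: 0% = DMSO alone and -100% = 100 µM tamoxifen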
In short: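 Cytotoxicity is scored as a concentration-dependent fall in intracellular ATP in human SH-SY5Y cells treated 40 hr in complete culture medium. Potency is expressed as AC50 from a Hill equation fit.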

CC1(C)O[C@@H]2C[C@H]3[C@@H]4CCC5=CC(=O)C=C[C@]5(C)[C@@]4(F)[C@@H](O)C[C@]3(C)[C@]2(C(=O)CO)O1
inactive: outcome [1]
active: Potency [2] 0.00313 µM

O=C1NC(c2cccc([N+](=O)[O-])c2)=CCN1c1ccccc1O
inactive: outcome [1] | Potency [2] > 46 µM | Potency [3] > 46 µM | outcome [4] | outcome [5]

C[N+](C)(C)CCO
inactive: outcome [1] | outcome [4] | outcome [5]

CC(=O)Nc1c(I)c(NC(C)=O)c(I)c(C(=O)O)c1I
inactive: outcome [1] | Potency [2] > 20.6 µM

NC(N)=NCCCCN=C(N)N
inactive: outcome [1] | Potency [2] > 46 µM and > 20.6 µM | Potency [3] > 46 µM and > 20.6 µM | outcome [4] | outcome [5]

CCOC(=O)NNc1nncc2ccccc12
inactive: outcome [1] | Potency [2] > 20.6 µM | Potency [3] > 20.6 µM | outcome [4] | outcome [5]

CN(C(=O)C(Cl)Cl)c1ccc(OC(=O)c2ccco2)cc1
inactive: outcome [1] | Potency [2] > 20.6 µM | Potency [3] > 20.6 µM | outcome [4] | outcome [5]

OCCOCCN1CCN(C(c2ccccc2)c2ccc(Cl)cc2)CC1 (stereo not given)
inactive: outcome [1]

CC(=O)[C@@]1(O)CC[C@H]2[C@@H]3C[C@H](C)C4=CC(=O)CC[C@]4(C)[C@H]3CC[C@@]21C
inactive: outcome [1]
active: Potency [2] 0.00082 µM

O=C(O)c1ccccc1S
inactive: outcome [1] | Potency [2] > 20.6 µM

CC(=O)OCC[N+](C)(C)C
inactive: outcome [1] | Potency [2] > 20.6 µM

Brc1ccc([C@H]2CN3CCSC3=N2)cc1
inactive: outcome [1] | Potency [2] > 46 µM | Potency [3] > 46 µM | outcome [4] | outcome [5]

C[C@H]1C[C@@H]2[C@H]([C@@H](O)C[C@@]3(C)[C@H]2CC[C@]3(O)C(=O)CO)[C@@]2(C)C=CC(=O)C=C12
inactive: outcome [1]

O=C(CCCCC(=O)Nc1c(I)cc(I)c(C(=O)O)c1I)Nc1c(I)cc(I)c(C(=O)O)c1I
inactive: outcome [1] | Potency [2] > 20.6 µM | Potency [3] > 20.6 µM | outcome [4] | outcome [5]

CC(NCCC(c1ccccc1)c1ccccc1)c1ccccc1 (stereo not given)
inactive: outcome [1] | Potency [2] > 20.6 µM

CCCC(=O)O[C@]1(C(=O)CCl)[C@@H](C)C[C@H]2[C@@H]3CCC4=CC(=O)C=C[C@]4(C)[C@@]3(F)C(=O)C[C@@]21C
inactive: outcome [1]
active: Potency [2] < 5.9e-06 µM

Cn1cnc2c(NCc3ccccc3)nc(NCCO)nc21
inactive: outcome [1] | Potency [2] > 46 µM | Potency [3] > 46 µM | outcome [5]

CC1(C)O[C@@H]2C[C@H]3[C@@H]4C[C@H](F)C5=CC(=O)C=C[C@]5(C)[C@@]4(F)[C@@H](O)C[C@]3(C)[C@]2(C(=O)CO)O1
inactive: outcome [1]
active: Potency [2] 0.000728 µM

O=C(O)/C=C(\CC(=O)O)C(=O)O
inactive: outcome [1] | activity change, negative = inhibition [4] 4.55% [at 11.4 µM] | outcome [5]

COc1ccccc1N1CCN(CCN2C(=O)CC3(CCCC3)CC2=O)CC1
inactive: outcome [1] | Potency [2] > 46 µM | Potency [3] > 46 µM | outcome [4] | outcome [5]

CN1CCCN(C(c2ccccc2)c2ccc(Cl)cc2)CC1 (stereo not given)
active: Potency [2] 6.11 µM
inactive: outcome [1]

CCN(CC)CCOc1ccc(/C(=C(\Cl)c2ccccc2)c2ccccc2)cc1
inactive: outcome [1] | Potency [2] > 20.6 µM | Potency [3] > 20.6 µM | outcome [4]

CCCCCC(=O)O[C@]1(C(C)=O)CC[C@H]2[C@@H]3CCC4=CC(=O)CC[C@]4(C)[C@H]3CC[C@@]21C
active: Potency [2] 0.00527 µM
inactive: outcome [1]

OC(CCCN1CCCCC1)(c1ccccc1)c1ccccc1
inactive: outcome [1] | outcome [4]

Cc1ncc(CO)c(CO)c1O
inactive: outcome [1] | outcome [4] | outcome [5]

C[C@]12CCC(=O)C=C1CC[C@@H]1[C@@H]2[C@@H](O)C[C@@]2(C)[C@H]1CC[C@]2(O)C(=O)COC(=O)CCC(=O)O
inactive: outcome [1]
active: Potency [2] 44.2 nM and 599 nM

CC(C)N(CCC(=O)c1ccc2ccccc2c1)Cc1ccccc1
inactive: Potency [2] > 46 µM | Potency [3] > 46 µM | outcome [4] | outcome [5]

Nc1cccc2c(N)cccc12
inactive: outcome [4] | Potency [6] | Potency [7] | Potency [8] | Potency [9] | Potency [10] | outcome [11] | Potency [12] | outcome [13] | Potency [14] | outcome [15] | outcome [16] | outcome [17] | outcome [18]

CCCCCCCCCCCCCCCC[n+]1ccccc1
active: Potency [6] 0.398 µM | Potency [19] 25.1 µM | Potency [8] 3.98 µM | Potency [20] 25.1 µM | Potency [9] 31.6 µM | Potency [10] 31.6 µM
inactive: outcome [4] | outcome [13] | Potency [14] | outcome [17]

CN(C)c1cc2c(Nc3ccc4c(cnn4Cc4ccccc4)c3)ncnc2cn1
inactive: Potency [2] > 46 µM | Potency [3] > 46 µM | outcome [4] | outcome [5]

Nc1c2ccccc2nc2ccccc12
inactive: outcome [4] | outcome [13] | outcome [16] | outcome [17]
active: activity change, negative = cytotoxicity [6] -89.3% | activity change, negative = cytotoxicity [19] -137% | Potency [7] 15.8 µM | Potency [8] 15.8 µM | Potency [20] 7.94 µM | Potency [9] 31.6 µM | Potency [12] 31.6 µM | Potency [14] 39.8 µM

OCc1c[nH]c2ccccc12
inactive: outcome [4] | Potency [6] | activity change, negative = cytotoxicity [19] 0.242% | Potency [7] | Potency [8] | Potency [20] | Potency [10] | outcome [11] | Potency [12] | outcome [13] | Potency [14] | outcome [15] | outcome [16] | outcome [17] | outcome [18]

Cc1ccc(O)cc1
inactive: Potency [6] | activity change, negative = cytotoxicity [19] -11.4% | Potency [7] | Potency [8] | Potency [20] | Potency [9] | Potency [10] | outcome [11] | Potency [12] | outcome [13] | Potency [14] | outcome [15] | outcome [16] | outcome [17] | outcome [18]

Brc1ccccc1-c1ccccc1
inactive: outcome [4] | Potency [6] | activity change, negative = cytotoxicity [19] 3.13% | Potency [7] | Potency [8] | Potency [20] | Potency [9] | Potency [10] | outcome [11] | Potency [12] | outcome [13] | Potency [14] | outcome [15] | outcome [16] | outcome [17] | outcome [18]

C[C@@H](C1=C(CCN(C)C)Cc2ccccc21)c1ccccn1
inactive: outcome [4]

O=C(NO)c1ccccc1
inactive: outcome [4] | Potency [6] | Potency [7] | Potency [8] | Potency [20] | Potency [9] | Potency [10] | outcome [11] | Potency [12] | outcome [13] | Potency [14] | outcome [15] | outcome [16] | outcome [17] | outcome [18]

Oc1ccccc1
inactive: outcome [4] | Potency [6] | activity change, negative = cytotoxicity [19] -17.5% | Potency [7] | Potency [8] | Potency [20] | Potency [9] | Potency [10] | outcome [11] | Potency [12] | outcome [13] | Potency [14] | outcome [15] | outcome [16] | outcome [17] | outcome [18]

Reference: PubChem BioAssay (NCATS)
